# High-throughput results deposited in PubChem by Center for Chemical Genomics, University of Michigan.
# This is one part of a sample in which hits are shown more often than they occur.
# Dicer processing: inhibitors of human Dicer processing of pre-microRNA | cat-ELCCA pre-miR-21 Dicer processing, chemiluminescence; active compounds read high | Q9UPY3 | 47,000 tested, 6% active | AID 1347074 | z-score at 25 µM; in the data active = z-score above about 3, passing the limit was not always enough;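 also: higher signal means more uncleaved substrate so more Dicer inhibition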
# Target sequence (Q9UPY3 whole entry, looked up): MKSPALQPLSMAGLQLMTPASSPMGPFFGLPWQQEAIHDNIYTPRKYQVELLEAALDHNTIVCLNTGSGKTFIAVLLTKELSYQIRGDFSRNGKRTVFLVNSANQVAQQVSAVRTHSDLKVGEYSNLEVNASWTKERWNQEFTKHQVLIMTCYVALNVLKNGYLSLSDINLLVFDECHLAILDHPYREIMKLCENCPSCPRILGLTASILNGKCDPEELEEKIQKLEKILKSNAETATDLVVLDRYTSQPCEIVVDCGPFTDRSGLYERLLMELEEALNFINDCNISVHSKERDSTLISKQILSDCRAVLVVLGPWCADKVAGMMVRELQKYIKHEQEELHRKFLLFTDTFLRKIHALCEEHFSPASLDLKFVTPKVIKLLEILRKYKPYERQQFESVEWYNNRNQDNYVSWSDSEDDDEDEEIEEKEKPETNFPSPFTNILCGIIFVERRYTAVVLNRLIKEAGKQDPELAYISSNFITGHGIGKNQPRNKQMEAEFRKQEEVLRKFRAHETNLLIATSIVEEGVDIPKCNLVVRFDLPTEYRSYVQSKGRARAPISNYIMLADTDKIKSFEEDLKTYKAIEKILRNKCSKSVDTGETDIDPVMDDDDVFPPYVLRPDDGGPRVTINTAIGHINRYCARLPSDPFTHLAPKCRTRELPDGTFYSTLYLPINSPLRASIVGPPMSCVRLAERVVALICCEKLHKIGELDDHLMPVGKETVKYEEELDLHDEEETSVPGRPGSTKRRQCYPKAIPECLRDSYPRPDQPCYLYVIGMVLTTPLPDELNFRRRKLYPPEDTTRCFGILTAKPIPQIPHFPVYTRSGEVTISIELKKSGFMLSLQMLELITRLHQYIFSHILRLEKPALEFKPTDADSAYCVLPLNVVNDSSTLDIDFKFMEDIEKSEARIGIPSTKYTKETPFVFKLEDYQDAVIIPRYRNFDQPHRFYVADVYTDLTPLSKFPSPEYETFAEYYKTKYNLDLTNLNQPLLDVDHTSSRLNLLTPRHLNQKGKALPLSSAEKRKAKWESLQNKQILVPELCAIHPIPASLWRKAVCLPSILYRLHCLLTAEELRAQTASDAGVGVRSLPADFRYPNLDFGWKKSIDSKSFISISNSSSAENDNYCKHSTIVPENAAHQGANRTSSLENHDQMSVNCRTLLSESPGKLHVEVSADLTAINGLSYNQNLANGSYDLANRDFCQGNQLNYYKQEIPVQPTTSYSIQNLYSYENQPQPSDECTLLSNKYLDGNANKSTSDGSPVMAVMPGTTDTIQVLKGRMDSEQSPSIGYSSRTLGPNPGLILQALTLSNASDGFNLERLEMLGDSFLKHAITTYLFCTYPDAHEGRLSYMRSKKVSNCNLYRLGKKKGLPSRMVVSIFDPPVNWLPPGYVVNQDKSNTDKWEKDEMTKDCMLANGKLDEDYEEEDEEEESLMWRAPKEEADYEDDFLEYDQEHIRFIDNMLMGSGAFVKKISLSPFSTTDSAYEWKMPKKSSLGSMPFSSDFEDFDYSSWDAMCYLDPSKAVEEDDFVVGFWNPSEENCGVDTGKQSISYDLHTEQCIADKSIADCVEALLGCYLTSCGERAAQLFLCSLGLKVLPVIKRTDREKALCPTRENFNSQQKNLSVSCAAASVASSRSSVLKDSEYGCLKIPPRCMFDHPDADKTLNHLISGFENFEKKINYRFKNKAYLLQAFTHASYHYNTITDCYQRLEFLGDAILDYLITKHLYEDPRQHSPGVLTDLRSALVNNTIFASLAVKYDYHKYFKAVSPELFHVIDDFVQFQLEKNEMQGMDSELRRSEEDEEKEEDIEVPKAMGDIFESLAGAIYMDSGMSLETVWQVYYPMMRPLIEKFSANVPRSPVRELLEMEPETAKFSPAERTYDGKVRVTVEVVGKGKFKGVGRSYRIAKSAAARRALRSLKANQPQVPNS
# Numbers stand for hits; i = inactive.
SMILES,Dicer processing
CC(C)(C)C(=O)COC(=O)Cn1nnc(N2CCCC2)n1,i
O=C(O)CN1C(=O)C(=O)/C(=C(\O)c2ccc(Br)cc2)C1c1ccccc1 (stereo unspecified),i
Clc1ccc(-c2noc(CC3CCCCC3)n2)cc1,i
Cc1ccc(S(=O)(=O)c2cc(C(F)(F)F)cc(C(F)(F)F)c2)cc1,i
O=C1CCOc2cc3c(cc21)C(=O)CCO3,3.6
Nc1ccccc1N1C(=O)c2cccc3cccc(c23)C1=O,i
CC1(C)CC(=O)C2=C(C1)Nc1ccccc1NC2c1cccs1 (stereo unspecified),i
Cc1[nH]c2ccccc2c1C(=O)CN1CCOCC1,i
COc1ccc(CCNC(=O)c2nc3ccccc3c(=O)n2-n2cccc2)cc1OC,i
O=C(NNc1cc(Cl)ccc1Cl)c1sccc1Cl,5.2
CCOC(=O)c1cnc(NC(=O)CSc2nnc3sc4ccccc4n23)s1,4.3
O=C1C2C3c4ccccc4C(C(=O)O)(c4ccccc43)C2C(=O)N1Cc1ccccc1 (stereo unspecified),i
O=C(O)c1cccc(Sc2cccc(C(=O)O)c2)c1,i
Cc1c(Cc2c(F)cccc2Cl)c(=O)oc2cc(O)ccc12,i
N[C@@H](Cc1ccc(O)c(O)c1)C(=O)O,i
Cc1cc(C)cc(Oc2coc3cc(O)ccc3c2=O)c1,4.34
CC1(C)SC(c2ccc(Cl)cc2Cl)NC1C(=O)O (stereo unspecified),i
CCOC(=O)CNC(=O)c1ccccc1Cl,i
CN=C(C)/C(C(=O)OC)=C(/O)c1snnc1C,i
Cc1cc(Cc2cccs2)c(=O)[nH]n1,i
CC1(C)C2CC[C@](C)(C2)C1NC(=O)C1CCCCC1 (stereo partly specified),i
Cc1ccc(NC(=O)CC#N)cc1Cl,i
Clc1ccc(CSc2nsc(SCc3ccc(Cl)cc3)n2)cc1,i
Cc1cc(C)nc(N2CCN(C(=O)CSc3nc4ccccc4nc3N3CCOCC3)CC2)n1,i
CC(=O)/C(=C\Nc1nc(C)cc(C)n1)S(=O)(=O)c1ccc(Cl)cc1,i
SMILES,Dicer processing
Cc1ccc(NC(=O)CC(C)CC(=O)O)cc1 (stereo unspecified),i
CCCC(=O)N(c1ccc2oc(=O)sc2c1)S(=O)(=O)c1ccc(F)cc1C,i
N#Cc1c(F)ccc(NC(=O)Nc2ccccc2)c1F,i
O=S(=O)(NC1CCN(Cc2ccccc2)CC1)c1cc(Cl)c(Cl)cc1Cl,i
O=C(Nc1ccc2ccccc2n1)c1c(Cl)cccc1Cl,i
COc1ccc(N2C(=O)CC(Nc3ccc(N4CCCCC4)cc3)C2=O)cc1 (stereo unspecified),i
O=C(Nc1ccc(OCc2ccccc2)cc1)N1CCCc2ccccc21,i
COC(=O)c1[nH]nc2c1C(=O)N(c1ccc(F)cc1)C2=O,i
COc1ccc(OC)c(NS(=O)(=O)c2ccc(Br)cc2)c1,i
C=CCN/C(SC)=C(\C#N)S(=O)(=O)c1ccc(Cl)cc1,i
FC(F)(F)c1c2c(nc3cc(-c4ccco4)nn13)CCC2,i
O=C(c1cn(CC(=O)N2CCCCC2)c2ccccc12)C1CC1,i
Cc1ccccc1S(=O)(=O)Nc1ccnn1C,i
O=C1c2ccccc2S(=O)(=O)N1CCCCN1CCN(c2ncccn2)CC1,i
O=S(=O)(c1sc(Br)cc1Br)N1CCSCC1,i
Cc1ccc(S(=O)(=O)N/N=C/c2nccs2)cc1,i
CC(C)(CO)NC(=S)Nc1ccc(F)cc1F,i
CCOC(=O)c1cc2n(n1)C(C(F)(F)F)CC(c1ccccc1)N2 (stereo unspecified),i
CC1=C(C(=O)OC2CCCCC2)C(c2ccncc2)C2=C(CC(C)(C)CC2=O)N1 (stereo unspecified),i
N#Cc1c(-c2ccccc2)c(-c2ccccc2)n[nH]c1=S,i
Cc1csc2c(SCC(=O)NNC(=O)c3ccc(Cl)cc3)ncnc12,i
Cc1ccc(C(=O)NC(Nc2cccc(C)n2)(C(F)(F)F)C(F)(F)F)cc1,i
O=C1CC(c2nc3ccccc3n2CCc2ccccc2)CN1c1ccccc1 (stereo unspecified),4.3
O=c1[nH]cnc2c1oc1nc(-c3ccc(Cl)cc3)cc(-c3ccco3)c12,6.5
COc1ccccc1CN1CCN(Cc2ccc3c(c2)OCO3)CC1,4.2
SMILES,Dicer processing
CCCCOc1ccc(S(=O)(=O)NCc2ccco2)cc1,i
CC(=O)CCCNc1nc(-c2ccc(Cl)cc2)cs1,6.7
COCCOC(=O)C1=C(C)NC2=C(C(=O)CCC2)C1c1coc2ccccc2c1=O (stereo unspecified),i
Cc1ccc(S(=O)(=O)N(C(=O)c2cccnc2)c2ccc3oc(=O)sc3c2)cc1,5
CCOC(=O)/C(N=Nc1ccc(C)cc1C)=C(\C)O,i
CC1CN(CCO)Cc2ccc(Cl)cc21 (stereo unspecified),3.2
O=C(NCc1ccco1)Oc1ccccc1,i
COc1ccc2c(=O)c(Oc3ccccc3Br)coc2c1,4.7
O=c1c2ccccc2n2c(=O)[nH]nc2n1-c1ccccc1,i
COc1ccc(C2c3c(oc4cc(C)c(C)cc4c3=O)C(=O)N2c2ccccn2)cc1 (stereo unspecified),i
COc1ccc(C2CC(=O)C3=C(C2)Nc2ccccc2NC3c2ccccc2)cc1 (stereo unspecified),3.5
Cn1c2c(c(=O)n(C)c1=O)C(c1ccc(-c3ccccc3)cc1)C1=C(N2)c2ccccc2C1=O (stereo unspecified),i
O=C(Oc1ccc2oc(=O)sc2c1)c1ccc(Br)cc1,i
CC(C)(C)OC(=O)NCCNC(=O)C1CCN(c2nccc(C(F)(F)F)n2)CC1,i
CC1(C)O[C@H]2O[C@H](C(O)COC(=O)c3ccccc3)[C@H](OC(=O)c3ccccc3)[C@H]2O1 (stereo partly specified),i
COC(=O)C1=C(C)NC2=C(C(=O)CC(c3ccccc3)C2)C1c1cccnc1 (stereo unspecified),i
CC(C)(C)c1ccc(C(=O)/C=C2\NC(=O)CS2)cc1,i
Clc1ccc(Nc2nnns2)cc1,i
Clc1ccc(-c2cc3ccccc3[nH]2)cc1,i
CC(C)CCNc1nc2c(c(=O)[nH]c(=O)n2C)n1CCO,i
Cc1cc(C)c2c(N)c(S(=O)(=O)Cc3ccccc3)sc2n1,4.14
COc1cc(C2c3c(oc4ccccc4c3=O)C(=O)N2c2nnc(C)s2)ccc1OCCC(C)C (stereo unspecified),i
COc1ccccc1C1CC(=O)C2=C(C1)NC(C)=C(C(=O)OC(C)C)C2c1coc2ccccc2c1=O (stereo unspecified),i
CCn1cc(C(=O)O)c(=O)c2cc(F)c(N3CCN(C)CC3)cc21,i
Cc1ccc(C(=O)NC(Nc2ccc(F)cc2)(C(F)(F)F)C(F)(F)F)cc1,i
SMILES,Dicer processing
COCc1[nH]nc2c1C1(CCN(C(=O)c3ccccc3)CC1)C(C#N)=C(N)O2,i
COC(=O)C1=C(C)Nc2ncnn2C1c1cccc(O)c1 (stereo unspecified),i
CC(=O)OCC12COC(c3ccccc3OC(C)=O)C(C(C)=CC1C)C2C (stereo unspecified),i
Nc1nc(N2CCOCC2)ncc1S(=O)(=O)c1ccc(Cl)cc1,3.9
CCOC(=O)C(=CNNS(=O)(=O)c1ccc(C)cc1)C(=O)OCC,i
Cn1c(Cc2ccccc2)nc2c(c1=O)C1(CCCCC1)Cc1ccccc1-2,i
Nc1ccccc1Sc1nc2cc(Cl)ccc2s1,i
O=C(NCc1cccs1)c1nn2c(C(F)(F)F)cc(-c3cccs3)nc2c1Cl,i
CC1=CCC2C(=O)N(c3ncccn3)C(=O)C2C1 (stereo unspecified),3.68
